# Screens: PubChem BioAssay, National Center for Advancing Translational Sciences (NCATS)
# PLK1 PBD block: PLK1 (human) polo-box domain binding inhibition; Plk1 PBD binding of FITC phosphopeptide, fluorescence polarization; Potency, µM, inactives show max response, negative = inhibition, usual class: inhibitors; hit rate 2.8% among 360,000; AID 720504; P53350; note: series mostly up to about 57 µM; nearly all actives have a fitted effect of over 65% in size
# Target sequence (P53350 whole entry, looked up, the tested form may be a part): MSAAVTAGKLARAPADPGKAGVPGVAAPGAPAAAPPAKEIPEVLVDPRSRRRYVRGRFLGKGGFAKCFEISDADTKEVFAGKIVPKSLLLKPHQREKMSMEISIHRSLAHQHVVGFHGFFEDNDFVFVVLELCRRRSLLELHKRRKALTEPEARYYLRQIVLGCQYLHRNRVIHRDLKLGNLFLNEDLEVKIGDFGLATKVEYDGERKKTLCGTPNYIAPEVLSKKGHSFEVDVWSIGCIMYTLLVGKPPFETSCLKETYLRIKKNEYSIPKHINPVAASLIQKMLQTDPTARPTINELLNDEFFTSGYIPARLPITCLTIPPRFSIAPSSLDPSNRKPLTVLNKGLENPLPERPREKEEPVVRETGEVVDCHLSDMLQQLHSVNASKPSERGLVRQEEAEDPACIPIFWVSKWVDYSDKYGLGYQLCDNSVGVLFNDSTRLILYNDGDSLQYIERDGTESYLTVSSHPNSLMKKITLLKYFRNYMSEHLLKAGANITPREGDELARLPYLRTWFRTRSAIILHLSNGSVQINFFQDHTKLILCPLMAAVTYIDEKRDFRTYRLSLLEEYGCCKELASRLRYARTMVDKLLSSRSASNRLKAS
# DT40 TDP1 no CPT: qHTS for Inhibitors of human tyrosyl-DNA phosphodiesterase 1 (TDP1): qHTS in cells in absence of CPT; DT40 Tdp1-/- hTDP1 cells, no CPT, ATP luminescence, 48 h; Potency, µM (highest dose often 46.2 µM), inactives show at the top dose activity change, negative = growth inhibition, usual class: inhibitors; hit rate 15% among 420,000; AID 686978, 2013; note: nearly all actives have a fitted effect of over 55% in size
#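 Stably hTDP1-transfected Tdp1-null chicken DT40 cells were treated with library compounds minus camptothecin and grown for at least 48 hr at 37 °C, after which cellular ATP was quantified by luminescence.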
# VDR inhibitor: vitamin D3 receptor (human) inhibition; P11473; VDR-SRC2-3 peptide fluorescence polarization, 2 h; AID 504847; Potency, µM, for the others: max response, negative = inhibition, hits mostly inhibitors; hit rate 0.93% among 400,000
#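 Reagent solutions, kept cold and dark, are dispensed first; compounds are then pinned in at 23 nl, plates briefly spun, and incubated 2 h at ambient temperature. Inhibition of VDR–SRC2-3 peptide binding is read by fluorescence polarization.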
# TDP1 block: blocks human tyrosyl-DNA phosphodiesterase 1 | Q9NUW8 | AID 485290 | recombinant TDP1, AlphaScreen DNA substrate cleavage | Potency, µM (doses to about 130 µM), without a hit: at the top dose activity change, negative = inhibition, usual class: inhibitors | hit rate 0.28% among 350,000; note: nearly all actives have a fitted effect of over 40% in size
#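 Steps: enzyme plus compound, 15 min RT; add biotin/phosphotyrosine-FITC oligonucleotide (15 nM final), react 5 min; add donor/acceptor beads (10 ug/ml final), 10 min; read AlphaScreen. Tdp1 at 1 nM final.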
# KAT2A inh: blocks human GCN5L2 histone acetyltransferase; Q92830; GCN5L2 HAT assay, ThioGlo1 CoA-SH fluorescence; Potency, µM (series often up to 58.9 µM), inactives show top-dose activity change, negative = inhibition, actives largely listed as inhibitors; hit rate 0.21% among 390,000
#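 Fluorescence readout, Ex340nm/Em540nm: ThioGlo1 (50uM final) reacts with free CoA thiol released as 20nM GCN5L2 acetylates H3(1-25) peptide (75uM) using acetyl-CoA (70uM). Compound and enzyme sat 15 min beforehand; 20 min room-temperature reaction.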
# DT40 TDP1 CPT: DT40-hTDP1 cell growth loss with CPT | Potency, µM (doses to about 46.2 µM), without a hit: at the top dose activity change, negative = growth inhibition, hits mostly inhibitors | AID 686979 | hit rate 12% among 420,000 | chicken DT40 Tdp1-/-;hTDP1 cells + 20 nM CPT, ATP luminescence, 48 h; note: nearly all actives have a fitted effect of over 55% in size
#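 Cell growth measured by CellTiter-Glo luminescence after a minimum 48 h, 37 C compound exposure with 20 nM CPT in Tdp1-knockout DT40 cells stably expressing hTDP1, seeded 400/well; qHTS titration format.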
# Numbers without * were called inactive; ? = inconclusive; · = no result given; [ ] = dose if it differs, or a comment. Sampled rows, rich in hits. Any-hit rate of the full collection: about 18%. Calls come from the whole dose curve; as a rule, active = well fitted curve in the direction sought with a large enough effect; inconclusive = small, poorly fitted or top-dose-only effect, or another doubt; inactive = no such curve, though single readings can be large; an effect the other way counts as inactive or inconclusive. % is set by controls: 0 for no effect and ±100 for the full control effect; potency is the fitted concentration of half-maximal effect.
SMILES,PLK1 PBD block,DT40 TDP1 no CPT,VDR inhibitor,TDP1 block,KAT2A inh,DT40 TDP1 CPT
CC(=O)Nc1ccc(C(=O)N2CCCCC2c2cc(C(=O)Nc3cccc(C#N)c3)no2)cc1 (configuration not stated),-6%,?,·,·,·,?
COc1ccc(C(O)c2nc(-c3cnc4ccccc4c3)cs2)cc1 (configuration not stated),2%,15µM*,·,·,·,?
Cn1nnnc1Sc1ncnc2scc(-c3ccc(Cl)cc3)c12,·,·,?,3%,-12%,·
CCCCCCCCCCCCCCCCOCCOCCOCCOCCOCCOCCOCCOCCOCCOCCOCCOCCOCCOCCOCCOCCOCCOCCOCCOCCO,·,7.5µM*,2%,·,5%,24µM*
Cc1ccc(S(=O)(=O)N/N=C/c2cccs2)cc1,-17%,15%,-7%,1%,-4%,3%
COc1cccc(NC(=O)CN(C)C(=O)/C=C/c2cn(-c3ccccc3)nc2-c2ccc(OC)c(OC)c2)c1,-4%,18µM*,-1%,·,·,?
CCOc1ccc(/C=C/c2nc(C#N)c(N3CCC(C)CC3)o2)cc1,·,13µM*,9%,0%,-19%,10µM*
Cc1cc(N2CCN(Cc3nc(-c4ccc(Cl)cc4)oc3C)CC2)cc(C)n1,-6%,18µM*,-7%,·,-4%,12µM*
CCCCCCCCCCOCC(O)CN (configuration not stated),·,6.7µM*,4%,6%,-5%,6.7µM*
COc1ccc(NC(=O)c2cc([N+](=O)[O-])ccc2N2CCCC2)cc1S(N)(=O)=O,0%,4%,12%,-6%,-5%,11%
Cc1ccc(NC(=O)CC2Nc3ccccc3NC2=O)cc1C (configuration not stated),·,-8%,-10%,·,-16%,-23%
Nc1nc(Cl)nc2c1ncn2[C@@H]1O[C@H](CO)[C@@H](O)[C@@H]1F,·,0.0021µM*,·,·,·,0.0021µM*
COc1ccc(C=C2SC(=O)NC2=O)cc1OC,-5%,16µM*,3%,·,·,?
COc1ccc(C(=O)CCN2CCCC(C)C2)cc1 (configuration not stated),?,?,71µM*,·,4%,23µM*
COc1ccc(-c2csc(NC(=O)c3c(C)noc3C)n2)cc1OC,-14%,15µM*,·,·,·,21µM*
CC(=O)Nc1cccc(NC(=O)Nc2cccc(Cl)c2C)c1,-2%,-23%,-13%,-1%,22%,-7%
Oc1ccccc1C1CC(c2cccs2)=NC(c2cccc(Br)c2)N1 (configuration not stated),-9%,21µM*,71µM*,3%,-11%,15µM*
Cc1cc(C)n2nc(C(=O)NNC(=O)c3ccccc3)nc2n1,0%,7%,1%,2%,-15%,26%
COc1ccc(CNC(=O)c2ccc3c(c2)NC(=O)C(C)S3)cc1 (configuration not stated),13µM*,-21%,?,0%,-10%,?
CCC(=O)N[C@@H]1c2ccccc2C2(CCN(Cc3cnc(N(C)C)s3)CC2)[C@H]1OC,·,-3%,·,·,·,35%[9.04 µM]
COCC(=O)Nc1c(C(=O)Nc2ccc3c(c2)OCO3)oc2ccccc12,30µM*,?,-20%,1%,-4%,?
COc1ccc(C(=O)Nc2cc(-c3nn4c(C)nnc4s3)ccc2C)cc1,-8%,-17%,-5%,5%,-2%,-25%
CCn1c(=NC(=O)C2COc3ccccc3O2)sc2c(OC)ccc(OC)c21 (configuration not stated),-7%,15µM*,-12%,4%,-11%,?
Cc1ccc(S(=O)(=O)c2c(C)cc(C)nc2N2CCCCC2)cc1,-8%,18µM*,9%,0%,-3%,23µM*
COc1ccc(CN(Cc2ccccc2)C(=O)c2ccc(OC)cc2O)cc1,·,·,·,-14%,·,·
SMILES,PLK1 PBD block,DT40 TDP1 no CPT,VDR inhibitor,TDP1 block,KAT2A inh,DT40 TDP1 CPT
NC(=S)c1ccc[n+]([C@@H]2O[C@@H](COP(=O)([O-])OP(=O)(O)OC[C@H]3O[C@@H](n4cnc5c(N)ncnc54)[C@H](OP(=O)(O)O)[C@@H]3O)C(O)C2O)c1 (some centres not stated),·,·,1%,·,-21%,·
O=C1C2C3C=CC(C3)C2C(=O)N1Cc1cccnc1 (configuration not stated),-4%,-1%,-11%,6%,2%,-2%
O=C1c2ccccc2C(=O)c2c(/C=C/N3CCCCC3)ccnc21,-16%,10µM*,-7%,·,·,6.5µM*
Cc1cc(C)c2nc(Cl)c(Cl)nc2c1,-23%,0%,25%,4%,-3%,-23%
O=C(Nc1cccc2ccccc12)OC1C=CS(=O)(=O)C1 (configuration not stated),1%,21µM*,5%,2%,0%,?
COc1ccc(C(C)=O)cc1CSc1nnc(Nc2ccc(C)cc2)s1,-5%,23µM*,5%,3%,-7%,?
COc1ccc(-c2cc(OC(=O)c3cccc(Cl)c3)c3c(C)oc(C)c3c(=O)c2)cc1,·,?,?,7%,-13%,26µM*
Nc1nc2ccccc2n1/N=C/c1ccc(-c2ccccc2)o1,-6%,16µM*,-8%,8%,-3%,?
C(=N/Nc1nccs1)/c1cccnc1,-6%,?,15%,3%,-4%,?
Cc1ccccc1OCC(=O)Nc1ccc2nc(SCC(N)=O)sc2c1,·,?,3%,4%,-10%,?
COc1ccc(C(=O)C[n+]2ccccc2C)cc1,6µM*,21µM*,32µM*,3%,0%,16µM*
COCCn1c(=NC(=O)c2ccc3c(c2)OCCO3)sc2cc(NC(C)=O)ccc21,·,?,14%,0%,-20%,?
C=CCNC(=O)C1CCN(S(=O)(=O)c2ccc(Br)cc2)CC1,-7%,16µM*,-5%,-4%,3%,?
CC(=O)Nc1ccccc1-c1nc(CNC(=O)c2cccc(-n3cccn3)c2)c(C)o1,·,-3%,·,·,·,10%[9.04 µM]
CC(C)CCn1c(Sc2nc3ccccc3s2)nc2c1c(=O)[nH]c(=O)n2C,-12%,16µM*,-7%,1%,-4%,?
